Reference: the supplement of paper PMC8975748
Structures can show the parent of a compound that is named as a salt.

Tested on: Saccharomyces cerevisiae BY4741 SeMeCo community
Test: z-score of subpopulation abundance vs DMSO median, subpopulation auxotrophic for HU; higher = larger share of this subpopulation than in DMSO controls
Details: 10 µM; 24 h; SM minimal medium; subpopulation (auxotrophy): HU
Method: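 Fluorescent four-plasmid SeMeCo (self-establishing metabolically cooperating S. cerevisiae BY4741 community; plasmids pH-mRuby2, pL-mWasabi, pU-eCFP, pM-TagRFP657) was grown 24 h in minimal SM medium with each Selleck FDA-approved drug at 10 µM in 384-well plates. Cells were fixed and imaged by high-content confocal microscopy. For each auxotrophic subpopulation (and the prototroph), a z-score gives the deviation from the DMSO vehicle-control population median.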

Row | SMILES | z-score of subpopulation abundance
1 | CCOC(=O)c1ccc(N)cc1 [Benzocaine] | -1.28
2 | O=C1CN2Cc3c(ccc(Cl)c3Cl)N=C2N1 [Anagrelide HCl] | 0.3
3 | CNCCC(Oc1ccc(C(F)(F)F)cc1)c1ccccc1 (stereo not given) [Fluoxetine HCl] | -0.26
4 | CC1CCc2cc(F)cc3c(=O)c(C(=O)O)cn1c23 (stereo not given) [Flumequine] | 0.37
5 | COC(=O)C1=C(C)NC(C)=C(C(=O)OCCN2CCN(C(c3ccccc3)c3ccccc3)CC2)C1c1cccc([N+](=O)[O-])c1 (stereo not given) [Manidipine] | 0.65
6 | CCN(Cc1ccncc1)C(=O)C(CO)c1ccccc1 (stereo not given) [Tropicamide] | 0.5
7 | C[N+](C)(C)CCO.[Cl-] [Choline Chloride] | -0.41
8 | Fc1ccc([C@@H]2CCNC[C@H]2COc2ccc3c(c2)OCO3)cc1 [Paroxetine HCl] | -1.01
9 | CC(=O)OCC(CCn1cnc2cnc(N)nc21)COC(C)=O [Famciclovir] | -0.39
10 | CO[C@@H]1[C@@H](O[C@@H]2O[C@H](C)[C@@H](O[C@H]3C[C@@](C)(O)[C@@H](O)[C@H](C)O3)[C@H](N(C)C)[C@H]2O)[C@@H](CC=O)C[C@@H](C)[C@@H](O[C@H]2CC[C@H](N(C)C)[C@@H](C)O2)/C=C/C=C/C[C@@H](C)OC(=O)C[C@H]1OC(C)=O [Acetylspiramycin (ASPM)] | -0.58
11 | O=C1CN(/N=C/c2ccc([N+](=O)[O-])o2)C(=O)N1 [Nitrofurantoin] | -0.72
12 | CC(C)NC(=N)NC(=N)Nc1ccc(Cl)cc1 [Proguanil] | -0.55
13 | CN[C@H]1CC[C@@H](c2ccc(Cl)c(Cl)c2)c2ccccc21 [Sertraline HCl] | -1.26
14 | C=C[C@H]1CN2CC[C@H]1C[C@@H]2[C@@H](O)c1ccnc2ccc(OC)cc12 [Quinidine sulfate] | -0.47
15 | C[C@H]1c2cccc(O)c2C(O)=C2C(=O)[C@]3(O)C(O)=C(C(N)=O)C(=O)[C@@H](N(C)C)[C@@H]3[C@@H](O)[C@@H]21 [Doxycycline] | -1.25
16 | CCOC(=O)C1=C(C)NC(C)=C(C(=O)OCC)C1c1ccccc1/C=C/C(=O)OC(C)(C)C [Lacidipine] | -2.93
17 | CCC1=C(C)CN(C(=O)NCCc2ccc(S(=O)(=O)NC(=O)N[C@H]3CC[C@H](C)CC3)cc2)C1=O [Glimepiride] | 0.22
18 | CCCCCCCCCCCCCCCCOP(=O)([O-])OCC[N+](C)(C)C [Miltefosine] | 1.54
19 | COc1cc(NS(=O)(=O)c2ccc(N)cc2)nc(OC)n1 [SulfadiMethoxine sodium] | 0.29
20 | Fc1ccc(C(c2ccc(F)cc2)N2CCN(C/C=C/c3ccccc3)CC2)cc1 [Flunarizine 2HCl] | 0.97

Row | SMILES | z-score of subpopulation abundance
21 | NC1CCN(c2nc3c(cc2F)c(=O)c(C(=O)O)cn3-c2ccc(F)cc2F)C1 (stereo not given) [Tosufloxacin p-Toluenesulfonate Hydrate] | -0.62
22 | Clc1ccc(CSC(Cn2ccnc2)c2ccc(Cl)cc2Cl)cc1 (stereo not given) [Sulconazole Nitrate] | 14.1
23 | O=C(O)Cc1ccccc1Nc1c(Cl)cccc1Cl [Diclofenac Sodium] | -1.76
24 | C=C[C@]1(C)C[C@@H](OC(=O)CSC(C)(C)CNC(=O)[C@H](N)C(C)C)[C@]2(C)[C@H](C)CC[C@]3(CCC(=O)[C@H]32)[C@@H](C)[C@@H]1O [Valnemulin HCl] | 1.22
25 | O=c1cc(-c2ccc(O)c(O)c2)oc2cc(O)cc(O)c12 [Luteolin] | 1.42
26 | C#C[C@]1(O)CC[C@H]2[C@@H]3CCc4cc(OC)ccc4[C@H]3CC[C@@]21C [Mestranol] | -0.49
27 | Cc1c(OCC(F)(F)F)ccnc1C[S+]([O-])c1nc2ccccc2[nH]1 (stereo not given) [Lansoprazole] | 0.54
28 | CCC(C)(C)C(=O)O[C@H]1C[C@@H](C)C=C2C=C[C@H](C)[C@H](CC[C@@H]3C[C@@H](O)CC(=O)O3)[C@H]21 [Simvastatin] | 1.53
29 | Cc1ccccc1C(OCCN(C)C)c1ccccc1 (stereo not given) [Orphenadrine Citrate] | 0.14
30 | Nc1ccc2cc3ccc(N)cc3nc2c1 [Proflavine] | -6.17
31 | Nc1ccc(/N=N/c2ccccc2)c(N)n1 [Phenazopyridine HCl] | -2.46
32 | COC(=O)C1=C(C#N)NC(C)=C(C(=O)OC(C)C)C1c1cccc([N+](=O)[O-])c1 (stereo not given) [Nilvadipine] | -1.66
33 | CO[C@H]1C[C@@H]2CC[C@@H](C)[C@@](O)(O2)C(=O)C(=O)N2CCCC[C@H]2C(=O)O[C@H]([C@H](C)C[C@@H]2CC[C@@H](OP(C)(C)=O)[C@H](OC)C2)CC(=O)[C@H](C)/C=C(\C)[C@@H](O)[C@@H](OC)C(=O)[C@H](C)C[C@H](C)/C=C/C=C/C=C/1C [Ridaforolimus (Deforolimus, MK-8669)] | 25.9
34 | CC1(C)S[C@@H]2[C@H](NC(=O)[C@H](N)c3ccccc3)C(=O)N2[C@H]1C(=O)OCOC(=O)[C@@H]1N2C(=O)C[C@H]2S(=O)(=O)C1(C)C [Sultamicillin Tosylate] | 0.19
35 | C[C@@H](O)[C@H]1C(=O)N2C(C(=O)O)=C(S[C@@H]3CN[C@H](C(=O)Nc4cccc(C(=O)O)c4)C3)[C@H](C)[C@H]12 [Ertapenem sodium] | -0.53
36 | CNCC[C@H](Oc1cccc2ccccc12)c1cccs1 [Duloxetine HCl] | -1.13
37 | C[C@]12CC[C@@H]3c4ccc(O)cc4CC[C@H]3[C@@H]1CCC2=O [Estrone] | -0.27
38 | C[C@]1(Cn2ccnn2)[C@H](C(=O)O)N2C(=O)C[C@H]2S1(=O)=O [Tazobactam] | 0.31
39 | CCCSc1ccc2[nH]c(NC(=O)OC)nc2c1 [Albendazole] | -0.61
40 | Cn1cc(C(=O)[C@@H]2CCc3[nH]cnc3C2)c2ccccc21 [Ramosetron Hydrochloride] | -0.53
